Laboratory results published in PubChem BioAssay AID504467 (National Center for Advancing Translational Sciences (NCATS), 2011).
Screen size: about 330,000 compounds; about 7,700 (2.3%) were called active. About 26% were inconclusive and are not listed. The call rests on the fitted dose curve; in most records, active means well fitted inhibition curve with a large enough effect; inconclusive means small, poorly fitted or top-dose-only effect, or effect the other way; inactive means flat fitted curve, though single readings scatter. Many of the other results were omitted from the sample, so actives are more common in it than they were.

Experiment: qHTS screen for small molecules that inhibit ELG1-dependent DNA repair in human embryonic kidney (HEK293T) cells expressing luciferase-tagged ELG1; further: nearly all actives have a fitted effect of over 55% in size
Conditions: HEK293T ELG1-luciferase reporter, luminescence, 16 h, DNA damage induced by 5-fluorouridine; series mostly up to 46.1 µM; activity change, negative = inhibition: at the top concentration
Procedure, shortened: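 Cells (2,000 per well) received 5-fluorouridine plus test compound or DMSO and were incubated 16 hr at 37 °C, 5% CO2. Luciferase activity was read by luminescence 30 min after ONE-Glo addition; signal suppression marked inhibition of damage-induced ELG1 function.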
On the % scale 0 is the no-effect control and ±100 the full control effect; potency means the concentration at half of the fitted maximal effect.

| Structure (SMILES) | activity change, negative = inhibition | Potency |
| --- | --- | --- |
| CCCc1cc(=S)n2c([nH]c3ccccc32)c1C#N |  | 16.4 µM (active) |
| Cc1c(C(=O)NCCN(C)C)oc2ccc(S(=O)(=O)N3CCCC3)cc12 | 13.6% (inactive) |  |
| Cc1ccc(Nc2nc(-c3sc(NC(=O)c4ccccc4)nc3C)cs2)cc1 | -1.44% (inactive) |  |
| CCn1nc(C(=O)Nc2ccc(N3CCOCC3)cc2)c2ccccc2c1=O | -3.51% (inactive) |  |
| CCCCN(C(=O)C1CCC1)c1c(N)n(Cc2ccccc2)c(=O)[nH]c1=O | 9.17% (inactive) |  |
| CCNS(=O)(=O)c1ccc(CCC(=O)N2CCN(c3cc(Cl)ccc3C)CC2)cc1 |  | 11.6 µM (active) |
| COc1cc(C(=O)N[C@@H](C)C(=O)NCc2ccco2)cc(OC)c1OC | 9.98% (inactive) |  |
| CC(C)Cn1c(N)c(C(=O)NCc2cccs2)c2nc3ccccc3nc21 |  | 9.2 µM (active) |
| COc1cc(CN2CCN(Cc3ccc(C)cc3)CC2)c([N+](=O)[O-])cc1OC |  | 20.6 µM (active) |
| COc1ccccc1NS(=O)(=O)c1ccc(C)c(C(=O)NCC(c2ccco2)N(C)C)c1 (configuration not stated) | 7.5% (inactive) |  |
| Cc1ccc(NC(=S)N(CCN2CCCCC2)Cc2ccco2)cc1C | -4.93% (inactive) |  |
| CCOc1ccc(NS(=O)(=O)c2ccc(Cl)c(C(=O)N(C)Cc3cccnc3)c2)cc1 | -12.3% (inactive) |  |
| COC(=O)c1cc(Oc2ccc(S(=O)(=O)N3CCOCC3)cc2[N+](=O)[O-])cc(C(=O)OC)c1 | -0.0128% (inactive) |  |
| COc1ccc(-c2nc(N)ncc2-c2ccc(Cl)cc2)c(O)c1 | -24.7% (inactive) |  |
| COC(=O)[C@@]12CCCN1[C@H](c1ccc(-c3ccc(F)cc3)c(OC)c1)[C@H]1C(=O)N(C)C(=O)[C@H]12 | -0.867% (inactive) |  |
| C=CC[C@@H](CC(=O)N[C@H](CO)Cc1ccccc1)C(=O)N[C@@H](COC(=O)[C@@H](CC=C)Cc1ccc(F)cc1)Cc1c[nH]c2ccccc12 |  | inactive |
| O=C(CN1CCc2ccccc2C1)Nc1cccc(S(=O)(=O)N2CCOCC2)c1 | -1.35% (inactive) |  |
| CCOc1ncccc1C(=O)OCC(=O)c1c[nH]c2ccccc12 | 8.6% (inactive) |  |
| C/C(=N\OC(=O)c1ccccc1)c1c(C)nc2cc(C)ccn12 | -4.4% (inactive) |  |
| COc1ccc(-c2c(C)cc3oc(=O)cc(-c4ccccc4)c3c2C)cc1C=O |  | 25.9 µM (active) |
| CN(CCC(=O)Nc1cc(S(=O)(=O)N(C)C)ccc1Cl)CC(=O)Nc1ccc(F)cc1 | -5.53% (inactive) |  |

| Structure (SMILES) | activity change, negative = inhibition | Potency |
| --- | --- | --- |
| CC(=O)NCCc1ccc(S(=O)(=O)Nc2ccc(C)c(S(=O)(=O)N3CCOCC3)c2)cc1 | 2.11% (inactive) |  |
| COc1ccccc1NC(=O)Nc1nc(CC(=O)Nc2ccccc2F)cs1 | -29.7% (inactive) |  |
| CCN(CC)S(=O)(=O)c1ccc(N(C)Cc2ccc(C(F)(F)F)cc2)nc1 | -28.6% (inactive) |  |
| CC(C)(C)c1cc(C(=O)N/N=C/c2ccc([N+](=O)[O-])s2)n[nH]1 |  | 5.17 µM (active) |
| C=CCSc1nnc(N2C(=O)C(O)=C(C(=O)c3ccco3)C2c2ccc(F)cc2)s1 (configuration not stated) | -9.68% (inactive) |  |
| NS(=O)(=O)c1ccc(NC(=O)COC(=O)c2cc3ccccc3oc2=O)cc1 | 8.99% (inactive) |  |
| CN1/C(=C\C(=O)c2cccnc2Cl)C(C)(C)c2ccccc21 | 11.6% (inactive) |  |
| Cc1nnc(SCC(=O)Nc2cccc(N)c2)n1-c1ccccc1 | -9.23% (inactive) |  |
| Brc1ccc2ncnc(NCc3cccnc3)c2c1 |  | 8.2 µM (active) |
| COc1ccc(CCN2C(=O)C(C)=C(C)C2=O)cc1OC | 6.36% (inactive) |  |
| CC(=O)Nc1ccc(Nc2c3ccccc3nc3ccccc23)cc1 | -3.14% (inactive) |  |
| CN(C)S(=O)(=O)c1cc(NC(=O)CN2C(=O)NC3(CCCc4ccccc43)C2=O)ccc1Cl (configuration not stated) |  | 25.9 µM (active) |
| COc1ccc(N2CCN(C(=O)c3ccccc3NC(=O)C3=C(C)OCCS3)CC2)cc1 | 5.9% (inactive) |  |
| COc1cccc(NC(=O)CN(C)C(=O)c2cc(C3CC3)nn2-c2ccccc2)c1 | -20.6% (inactive) |  |
| CCn1nc(C)c(NC(=O)/C=C/c2ccc(OC)c(COc3ccc(Br)cc3)c2)c1C |  | 6.51 µM (active) |
| COc1ccc(C(=O)CSc2nnc(-c3ccco3)o2)cc1 | 4.26% (inactive) |  |
| CCOC(=O)N1CCN(C(=O)c2ccc3c(=O)n(CCc4ccc(OC)c(OC)c4)c(=O)[nH]c3c2)CC1 | -21.5% (inactive) |  |
| COCCN(CC(=O)Nc1ccccc1C)S(=O)(=O)c1ccc(S(=O)(=O)N2CCCC2)cc1 | -26.1% (inactive) |  |
| Cc1nc(Cl)c2oc3ccccc3c2n1 | 2.76% (inactive) |  |
| O=C(NCC(c1cccs1)N1CCOCC1)c1cc(Cl)ccc1[N+](=O)[O-] (configuration not stated) | 13.1% (inactive) |  |
| O=C(CSc1ccc2nnc(-c3ccccc3)n2n1)N1CCCc2ccccc21 |  | 25.9 µM (active) |

| Structure (SMILES) | activity change, negative = inhibition | Potency |
| --- | --- | --- |
| Cc1ccc(S(=O)(=O)NCC(=O)N2CCN(c3ccccn3)CC2)cc1 | -7.21% (inactive) |  |
| Cn1nccc1C(=O)N1CCCC(C(=O)c2ccc(Oc3ccccc3)cc2)C1 (configuration not stated) | -11% (inactive) |  |
| COc1cccc(NC(=O)CN(C)C(=O)Cc2ccc(Cl)cc2Cl)c1 | -1.46% (inactive) |  |
| Cc1ccc(C(=O)OCC(=O)NCc2cc(C)c(O)c(C)c2)cc1S(=O)(=O)N1CCCCC1 |  | 7.3 µM (active) |
| CCOc1ccc(C(=O)CCC(=O)Nc2ccncc2)cc1 | -1.92% (inactive) |  |
| Cc1nnc(N/N=C/c2ccccn2)[nH]c1=O |  | 0.92 µM (active) |
| COc1ccc(S(=O)(=O)NCC(=O)NC2CC2)cc1OC | 3.84% (inactive) |  |
| O=S(=O)(c1ccc(Cl)cc1)c1nc(-c2ccco2)oc1N1CCCCC1 | -29% (inactive) |  |
| CCC(C)NC(=O)c1ccc(NC(=O)CC2SC(N3CCCCC3)=NC2=O)cc1 (configuration not stated) | 12.6% (inactive) |  |
| COc1ccc(C)cc1NC(=O)C(OC(=O)c1cccc(S(=O)(=O)N(C)c2ccccc2)c1)c1ccccc1 (configuration not stated) | -3.11% (inactive) |  |
| COc1ccc(CCNc2nc3ccc(C)cc3n3cnnc23)cc1OC | -17.1% (inactive) |  |
| Cc1cc(=O)[nH]c(SCC(=O)N2c3ccccc3CC2C)n1 (configuration not stated) | 11.9% (inactive) |  |
| CC(C(=O)N1CCc2ccccc21)N(C)CC(=O)Nc1ccc(F)cc1 (configuration not stated) | -4.18% (inactive) |  |
| Cc1ccc(C(=O)NC23CC4CC(CC(C4)C2)C3)c(Cl)c1 | 27.6% (inactive) |  |
| O=C(Cn1cnc2ccccc2c1=O)NCC1COc2ccccc2O1 (configuration not stated) | -0.196% (inactive) |  |
| CCc1ccnc(NC(=O)Nc2ccc(OCc3ccccc3)cc2)c1 | 11.6% (inactive) |  |
| COc1ccccc1N1CCN(C(=O)C2Cc3ccccc3CN2C(=O)c2ccco2)CC1 (configuration not stated) | 8.8% (inactive) |  |
| CC1=C[C@H]2Cc3cc(C)cc(C)c3S(=O)(=O)[C@@H]2C=C1 |  | 16.4 µM (active) |
| CC1CC(C)CN(CCCNC(=O)c2csc3c2CCCCC3)C1 (configuration not stated) | -3.73% (inactive) |  |
| COc1ccc(-c2nnc(NC(=O)CS(=O)(=O)c3ccc(Cl)cc3)o2)c(OC)c1 | 1.46% (inactive) |  |
